Several values for one entry are separate records, joined by “and”; a condition that tells them apart may be missing. Identical values can stand only once. Records with an inconclusive call do not appear. Some structures have more than one record in an assay (separate samples or runs), and their calls can disagree. Activity calls are given as the source filed them. Calls follow the shape of the dose curve; as a rule, active = well fitted inhibition curve with a large enough effect; inconclusive = small, poorly fitted or top-dose-only effect; inactive = no such curve, though single readings can be large or run the other way. Where a SMILES comes first, the peptide text is derived from it.
Experiment: Primary qHTS for inhibitors of nuclear receptor binding SET domain protein 2 (NSD2) in an RCH-ACV wild type WT cells (2C) (AID 1645877); also: nearly all actives have a fitted effect of over 70% in size
Conditions: RCH-ACV (leukaemia line) NSD2 WT (2C) viability, CellTiter-Glo, 72 h; series mostly up to 44.9 µM; activity change, negative = cell killing: at the top concentration
% is scaled to controls: 0 for no effect and ±100 for the full control effect; potency is read from the fitted curve at half-maximal effect.

SMILES	Potency	activity change, negative = cell killing	outcome
CCC(=O)O[C@]1(C(=O)COC)[C@@H](C)C[C@H]2[C@@H]3CCC4=CC(=O)C=C[C@]4(C)C3(F)[C@@H](O)C[C@@]21C (stereo partly drawn)	3.3 nM (active)	–	–
CCCC(=O)OCOC(=O)C1=C(C)NC(C)=C(C(=O)OC)C1c1cccc(Cl)c1Cl (stereo not drawn)	–	-15.4% (inactive)	–
Cc1ccccc1C(=O)N1CC/C(=N\OS(=O)(=O)O)c2ccc(Cl)cc21	–	-9.17% (inactive)	–
CCC(C(=O)OCCN1CCOC(c2ccccc2)C1C)c1ccccc1 (stereo not drawn)	–	-2.15% (inactive)	–
OC[C@]1(O)OC[C@@H](O)[C@H](O)[C@@H]1O	–	-5.87% (inactive)	–
O=[N+]([O-])c1ccc(-c2nc(-c3ccc(F)cc3)c(-c3ccncc3)[nH]2)cc1	inactive and 23.1 µM (active)	–	–
CC1CC(=O)NN=C1c1ccc(NCC(C)(C)NCC(O)COc2cc(Cl)ccc2C#N)cc1 (stereo not drawn)	–	-19.4% (inactive)	–
CC(C)=CCC/C(C)=C/CC/C(C)=C/CCC(=O)OC/C=C(\C)CCC=C(C)C	–	–	inactive
CC(=O)Nc1c(I)c(NC(C)=O)c(I)c(C(=O)O)c1I	–	7.48% (inactive)	–
O=C(O)Cc1ccccc1Oc1ccc(Cl)cc1Cl	–	–	inactive
CCOC(=O)c1ccc(NC(=O)CN2CCCCC2)cc1	–	-27% (inactive)	–
O=C(NN1CCCC1)NS(=O)(=O)c1ccc(Cl)cc1	–	–	inactive
CC(C)NCCCC1(C(N)=O)c2ccccc2-c2ccccc21	–	5.02% (inactive)	–
CCn1ccc(NS(=O)(=O)c2ccc(N)cc2)nc1=O	–	7.83% (inactive)	–
Nc1ncnc2c1ncn2Cc1c(F)cccc1Cl	–	-4.21% (inactive)	–
O=C(OCC(COC(=O)c1cccnc1)(COC(=O)c1cccnc1)COC(=O)c1cccnc1)c1cccnc1	–	8.18% (inactive)	–
NC(=O)NC1N=C([O][Al])NC1=O (stereo not drawn)	–	-0.0232% (inactive)	–
CCOC(=O)Oc1ccc(CCNC(=O)[C@H](CCSC)NC(C)=O)cc1OC(=O)OCC	–	-13.2% (inactive)	–
O=C(O)[C@@H](O)[C@H](O)[C@H](O)[C@@H](O)C(=O)O	–	-6.46% (inactive)	–

SMILES	Potency	activity change, negative = cell killing	outcome
CCCCCCCCCCCCCCCCCCNC(=O)OC1CCN(C(=O)OC[C@H](COC(=O)N(Cc2cccc[n+]2CC)C(=O)c2ccccc2OC)OC)CC1	2660 nM (active)	–	–
O=C(CO)[C@@H](O)[C@H](O)[C@@H](O)CO	–	–	inactive
COc1cc2c(cc1OC)CN(C(=O)[C@H](C)N[C@@H](CCc1ccccc1)C(=O)O)[C@H](C(=O)O)C2	–	-2.2% (inactive)	–
CCN(CC)C(=O)C1CN2CCc3cc(OC)c(OC)cc3C2CC1OC(C)=O (stereo not drawn)	–	–	inactive
Nc1c2ccccc2nc2ccccc12	4220 nM (active)	–	–
CC(C)(Oc1ccc(Cl)cc1)C(=O)OCCCOC(=O)C(C)(C)Oc1ccc(Cl)cc1	–	5.73% (inactive)	–
NC(=O)COCCN1CCN(C(c2ccccc2)c2ccc(Cl)cc2)CC1 (stereo not drawn)	–	-10.5% (inactive)	–
CC(=O)N[C@@H](CO)C(=O)N[C@@H](CC(=O)O)C(=O)N[C@@H](CCCCN)C(=O)N1CCC[C@H]1C(=O)O (Ac-SDKP-OH)	–	–	inactive
CCC(C(=O)NC(=O)NC(C)=O)c1ccccc1 (stereo not drawn)	–	8.53% (inactive)	–
O=C1c2ccccc2CCc2ccccc21	–	4.54% (inactive)	–
C=C(C)C(=O)OCC(O)CO (stereo not drawn)	–	-5.72% (inactive)	–
Cc1cccc(OCC(O)CNC(C)(C)C)c1C (stereo not drawn)	–	-18.8% (inactive)	–
Nc1nnnn1-c1ccccc1	–	9.3% (inactive)	–
CN1CC[C@H](c2c(O)cc(O)c3c(=O)cc(-c4ccccc4Cl)oc23)[C@H](O)C1	10.6 nM (active)	–	–
CCCCCC1Nc2cc(C(F)(F)F)c(S(N)(=O)=O)cc2S(=O)(=O)N1 (stereo not drawn)	–	0.691% (inactive)	–
Cc1nc([N+](=O)[O-])cn1-c1ccc([N+](=O)[O-])cc1	–	–	inactive
O=S(=O)(O)c1ccc2nc(-c3ccccc3)[nH]c2c1	–	-13.8% (inactive)	–
CC(=O)c1ccc(O)c(C(N)=O)c1	–	–	inactive
COc1ccc(-n2nc(CCC(=O)N(C)O)cc2-c2ccc(Cl)cc2)cc1	7500 nM (active)	–	–
